In all, about 300,000 compounds went through this assay and about 65 (0.02%) were called active.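 How the source made its calls: active means lowest replicate activity score at least 50, where 100 means six control SD above control mean; inconclusive means lowest score under 50 but half or more replicates reach 50; inactive means the rest.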 The full list was thinned out, with actives kept by preference.
Experiment: perturbers of mRNA poly(A) processing – luminescence, S. cerevisiae, primary screen (AID 1875);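 further: yeast exposed to compound for 9 h at 30 °C; higher score means more reporter readthrough which indicates perturbed polyadenylation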
Conditions: S. cerevisiae SKY197-pL101 polyadenylation reporter, beta-gal luminescence; at 12 µM; active compounds read high; efflux-impaired pdr1/pdr3 knockout yeast; score 100 = 6 SD above DMSO

Activity score, inactive:
Cc1c(S(=O)(=O)N2CC(C)CC(C)C2)c(=O)n(C)c(=O)n1C (stereo not given) 11.6%
CCOc1ccccc1N1C(=O)CC(Sc2nccc(C)n2)C1=O (stereo not given) 13.3%
COc1ccc(-n2c(O)c(C=NCC(c3ccco3)N3CCCC3)c3ccccc3c2=O)cc1OC (stereo not given) 6.18%
Brc1ccccc1/C=N/Nc1nc2ccccc2o1 -16.6%
CSc1ncc(C(=O)Nc2ccc(C)cc2C)c(C)n1 2.7%
O=C(c1[nH]ncc1-c1ccc(Cl)cc1)C1CO1 (stereo not given) 19.5%
COc1cccc(NC(=O)CC(c2ccc(OC(C)C)cc2)c2ccccc2OC)c1 (stereo not given) 10.2%
COc1ccc(OC)c(NC(=O)CSc2nc(-c3ccccc3)cc(=O)[nH]2)c1 -4.65%
Cc1ccn2c(=O)nc(SCC(=O)NCc3ccc4c(c3)OCO4)nc2c1 17.3%
Nc1c(C(=O)c2cccs2)sc2nsc(SCCN3CCCCC3)c12 -10.6%
CN(C(=O)C1CCN(c2ncnc3c2nc2n3CCCCC2)CC1)C1CCCCC1 5.63%
CCCOc1ccc(-c2c(C(=O)N/N=C/c3ccco3)nnn2-c2nonc2N)cc1 -8.58%
CCc1ccc(-c2nn(-c3ccccc3)cc2CSC(=N)N)cc1 0.301%
COC(=O)CSc1ccc2nnc(CCNS(=O)(=O)c3ccc(C)cc3)n2n1 6.76%
COc1cccc(C(=O)Nc2nnc(S(=O)(=O)N3CCOCC3)s2)c1 16.5%
Cc1ccc(CNC(=O)CCCNC(=O)c2ccc(Cl)cc2)n1C -18.6%
CC(C)C1Nc2c(C(=O)O)cccc2C(Nc2ccccc2C(=O)O)C1(C)C (stereo not given) 12.3%
O=C(CN1CCOCC1)Nc1c2c(nc3c1CCC3)CCC2 1.76%
CCOc1ccc(N2CC(C(=O)NCc3ccccn3)CC2=O)cc1 (stereo not given) 9.19%
COc1cc(NC(=O)c2ccc(CNc3c(N4CCCC4)c(=O)c3=O)cc2)cc(OC)c1OC 19.5%
S=C(c1ccc(-c2ccccc2)o1)N1CCCCC1 -23.1%
COc1ccc(C(=O)C2CCCN(C(=O)c3cc4nc(C)cc(C)n4n3)C2)cc1F (stereo not given) 4.72%
O=C1C2C3C=CC(C3)C2C(=O)N1c1ccc(S(=O)(=O)Nc2nccs2)cc1 (stereo not given) -1.69%
Cc1ccc(C(=O)N/C(=C\c2cn(C)c3ccccc23)C(=O)N2CCN(C)CC2)cc1 -4.13%
COC(=O)c1ccccc1NC(=O)C1CCN(C(=O)N2CCOc3ccccc32)CC1 8.38%
CN(C)Cc1ccccc1C1(O)c2ccccc2CSc2ccccc21 (stereo not given) -2.69%
Cc1ccc2nc(SCC(=O)Nc3cccc4ccccc34)nc(=O)n2c1 -16.5%
O=C(NCCCn1ccnc1)/C(=C\c1ccccc1F)NC(=O)c1ccccc1 11.1%
Cc1ccc(CNC(=O)C2CCN(S(=O)(=O)c3ccc4nc5c(c(C(=O)O)c4c3)CC(C)CC5)CC2)cc1 (stereo not given) -6.73%
CCN1C(=O)N[C@@H](CCc2ccccc2)C(C(=O)OC)=C1C -17.2%
COc1cccc2cc(C(C)N(CCCN3CCOCC3)C(=O)Nc3ccc(Cl)cc3)oc12 (stereo not given) -8.58%
COc1cccc(-n2c(=S)sc3c(=O)n(-c4ccccc4C)c(SCC(=O)O)nc32)c1 27.3%
Cc1ccc(NC(=O)c2cc3ccccc3o2)cc1 -13.9%
CCOC(=O)c1nn(-c2ccccc2F)c2nc(Nc3ccccc3)cc(=O)n12 -12.8%
COc1ccc(N2CCN(CCNC(=O)Nc3cc(Cl)ccc3Cl)CC2)cc1 -1.83%
CC(C)c1ccc(NC(=O)[C@@H](NC(=O)N2CC(=O)Nc3ccccc32)C(C)C)cc1 8.86%
COCCCNC(NC(=O)c1ccc(C)cc1)C(Cl)(Cl)Cl (stereo not given) 8.69%
COc1ccccc1C(=O)NNC(=O)CCN1C(=O)/C(=C\c2ccccc2)SC1=S -4.37%
COc1cccc(CNS(=O)(=O)c2cc3c(cc2C)n(C)c(=O)c(=O)n3C)c1 -4.51%
CC(C)(C)N(Cc1ccccc1)C(=O)COC(=O)CCc1c[nH]c2ccccc12 9.29%
COc1ccc(C(=O)N(Cc2ccccc2)c2ccc(C)cc2)cc1S(=O)(=O)N1CCOCC1 -2.8%
CN(CCO)c1ccc(/C=N/Nc2nncc3ccccc23)cc1 -9.02%
CCn1cc(CN2CCC(C(=O)Nc3cccc(-c4cccc(Cl)c4)c3)CC2)c(C)n1 3.2%
O=C(CCc1nnc(Cc2ccc3c(c2)OCO3)o1)NCCc1ccccc1Cl 6.46%
C#CCOCCOCCOCCNc1nc(N2CCN(C(=O)C([C@@H](C)CC)n3cc(C(N)COC(=O)C(F)(F)F)nn3)CC2)nc(N2CCN(C(=O)[C@H](CCCCN)n3cc(C(N)CC(C)C)nn3)CC2)n1 (stereo not given in full) -6.03%
Cc1ccc(NN=Nc2nc3c([nH]2)c(=O)n(C)c(=O)n3C)cc1 15.9%
COc1ccc([N+](=O)[O-])cc1N(CC(O)CN(CC(C)C)CC(C)C)S(=O)(=O)c1ccc(C)cc1 (stereo not given) 12.6%
COc1ccc(NC(=O)c2cccc(Cl)c2)c[n+]1[O-] 10.9%
O=c1[nH]cnc(O)c1C(c1ccc(F)cc1)c1c(O)nc[nH]c1=O -1.62%
COc1ccc(CCN(C)C(=O)C23CC4CC(CC(Cl)(C4)C2)C3)cc1OC 5.22%
O=C1c2ccccc2C(=O)N1Cc1cc(-c2ccccc2Cl)no1 16.1%
CC(OC(=O)CNC(=O)c1ccco1)C(=O)Nc1ccc(Cl)cn1 (stereo not given) -11.7%
CCOc1ccc(C2c3[nH]c4ccccc4c3CCN2Cc2cccn2-c2ncccn2)cc1 (stereo not given) 0.986%
Cn1cc(S(=O)(=O)NC(c2ccccc2)c2ccccc2)c(=O)n(C)c1=O -1.67%
COc1ccccc1N1CCN(C(=O)c2cc(=O)c3cc(C)cc(C)c3o2)CC1 -11.1%
S=c1[nH]cc(-c2ccc(Cl)cc2)n1-c1ccccc1 -13.1%
COc1ccccc1OCc1ccc(C(=O)NC(C)c2ccccc2)o1 (stereo not given) 9.72%
COc1cc(OC)c(-n2cc(-c3ccc(Cl)cc3)[nH]c2=O)cc1Cl -4.07%
CC(C)Cc1nn2c(=O)cc(O)nc2s1 4.85%
CCOc1ccccc1OCCCNCc1ccccc1 14.2%
O=C(c1snnc1-c1ccccc1)N1CCOCC1 18.7%
Cc1ccc(NC(=O)C(C)c2cccc(C(=O)c3ccccc3)c2)cc1 (stereo not given) -5.58%
Cc1ccc(NC(=O)CN2CCc3ccccc3C2)cc1C -2.27%
CC(C)=CC(=O)Nc1nnc(-c2ccc(F)cc2)s1 24%
O=C(COc1coc(CN2CCN(c3ccccc3)CC2)cc1=O)N1CCc2ccccc21 -4.04%
Cc1ccc(CNC(=O)Cn2c(=O)c3sccc3n(Cc3cccc([N+](=O)[O-])c3)c2=O)cc1 -7.25%
CCN(CC)Cc1c(C(=O)N/N=C/c2cccc(OCc3ccc(F)cc3)c2)nnn1-c1nonc1N -15.4%
O=C(NCc1ccccc1Cl)NC(=O)c1csc([N+](=O)[O-])c1 8.38%
CC(=O)c1ccc(S(=O)(=O)N2CCN(c3nc4c(C)c(C)ccc4cc3C#N)CC2)cc1 13.6%
C/C(CC(=O)Nc1ccc(N(C)C)cc1)=N\NC(=O)c1ccccc1F -2.05%
Cc1cccc(N(C(=O)c2sc(C)nc2C)C(C(=O)NCC2CCCO2)c2ccccc2)c1 (stereo not given) -7.81%
COc1ccc(NC(=O)COc2ccc(C(=O)c3ccc(F)cc3)cc2)cc1S(N)(=O)=O 7.67%
CCNC(=O)CC1C(=O)N(c2ccc(OC)cc2)C(=O)N1CCOC (stereo not given) 13.9%
CC1(C)C(C=C(Cl)Cl)C1C(=O)N(Cc1ccc(Cl)cc1)C1CCS(=O)(=O)C1 (stereo not given) -12.2%
CN(C)Cc1c(O)ccc2c(=O)c(-c3ccccc3Cl)coc12 8.63%
COCc1[nH][nH]c(=O)c1C=Nc1ccc(F)cc1F -2.51%
O=[N+]([O-])c1cc(C(F)(F)F)ccc1NCCc1ccncc1 -17.4%
Cc1c(NS(=O)(=O)c2ccc(NC3CCCC3)c([N+](=O)[O-])c2)c(=O)n(-c2ccccc2)n1C 0.246%
COc1ccc(-c2nn(-c3ccccc3)cc2CN2CCCO2)c(F)c1 0.939%
O=C(c1ccncc1)N1CCN(S(=O)(=O)c2cc(C(F)(F)F)cc(C(F)(F)F)c2)CC1 9.96%
CC(=O)Nc1cccc(OCC(=O)/C=C2\N(C)c3ccccc3C2(C)C)c1 -11.1%
O=C(NCc1ccco1)c1ccc(NS(=O)(=O)c2cccc([N+](=O)[O-])c2)cc1 -6.5%
CCCCn1c(N)c(N(CCOC)C(=O)CSCC(=O)Nc2cccc(C)c2)c(=O)[nH]c1=O 10.8%
FC(F)(F)c1cc(C(F)(F)F)c2ccc(N3CCN(c4ccccc4)CC3)nc2n1 -28.1%
Cc1ccccc1CN1C[C@@H]2C[C@@H](c3cn(C)nc3-c3ccccc3)N3CCC[C@@]23C1=O -0.645%
COC(=O)c1ccc(SCc2ccccc2)nc1 5.84%
CCN(CC)c1ccc(C(=O)Nn2c(C)nc3ccccc3c2=O)cc1 -0.748%
O=S(=O)(NCCc1ccc(Cl)cc1)c1cccs1 14.8%
COC(=O)c1ccccc1NC(=O)CN(Cc1ccc(Cl)cc1)S(C)(=O)=O -7.02%
O=C(NC1CC1)C(Cc1ccccc1)NS(=O)(=O)c1ccccc1F (stereo not given) 2.29%

Reference: PubChem BioAssay AID1875 (Broad Institute, 2009)
